Data reported in PubChem BioAssay (EPA / NIEHS).
Calls of active or inactive are those of the source. How the source made its calls: active means hit-call score of the fitted dose curve at least 0.9, where 1 is the maximum; inactive means score below 0.9.

test: CEETOX_H295R_ESTRONE: CeeTox H295R High-throughput Steroidogenesis Assay for Estrone (AID 2283441); conditions: actives raise or lower the signal;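 further: estrone secreted into medium measured by LC-MS/MS after dansyl derivatization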;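 on AC50: human adrenal H295R cells prestimulated with forskolin for two days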
Experimental: CEETOX_H295R is a cell-based, multiplexed-readout assay that uses H295R, a human adrenal gland cell line, with measurements taken at 48 hours after chemical dosing in a 96-well plate.CEETOX_H295R_ESTRONE is one of 23 assay component(s) measured or calculated from the CEETOX_H295R assay. It is designed to make measurements of hormone induction, a form of inducible reporter, as detected with absorbance signals by HPLC-MS-MS technology.Data from the assay component CEETOX_H295R_ESTRONE was analyzed into 1 assay endpoint. This assay endpoint, CEETOX_H295R_ESTRONE, was analyzed with bidirectional fitting relative to DMSO as the negative control and baseline of activity. Using a type of inducible reporter, gain or loss-of-signal activity using HPLC-MS-MS was used to understand synthesis of Estrone in H295R cell line at 48hr of chemical exposure. To generalize the intended target to other relatable targets, this assay endpoint is annotated to the steroid hormone intended target family, where the subfamily is estrogens.
Cell culture and media preparation procedures were conducted in accordance with OECD Test No. 456 guidelines, with minor modifications. H295R cells (ATCC CRL-2128) were expanded for 5 passages and frozen in batches in liquid nitrogen. Prior to the steroidogenesis assay, H295R cells were thawed and passed at least 4 times. The maximum passage was 10. […] After seeding cells into 96-well plates at 50-60% confluency, cells were allowed to adhere overnight. Prior to chemical testing, culture medium was replaced with 175 uL medium containing 10 uM forskolin to stimulate steroidogenesis for 48 hours. Following prestimulation, forskolin medium was replaced with medium containing test chemical solubilized in DMSO (ensuring a final concentration of 0.1% DMSO). Test chemicals were incubated for 48 hours, then the medium was removed and split into 2 vials containing approximately 75uL each, and stored at -80 C prior to hormone analysis. For steroid quantification, media samples were shipped to OpAns, LLC (Durham, NC) on dry ice, and samples were thawed to room temperature prior to liquid-liquid extraction. Steroid hormones were extracted from media samples using methyl tertbutyl ether (MTBE). An extra derivatization with dansyl chloride was included for estrogen (estrone and estradiol) detection only. Steroid hormones were separated by HPLC, eluted using a reverse phase C18 gradient with electrospray positive ionization, followed by quantification by tandem mass spectrometry (MS/MS). Data were acquired on a MassHunter Workstation Acquisition version B03.01 (Agilent Technologies, Inc.) and processed using MassHunter Quantitative Analysis for QQQ. Accuracy was determined for each hormone analyte from 3 standards to determine upper and lower limits of quantification (ULOQ and LLOQ, respectively) using a 7-point standard curve. Precision and accuracy of the extraction and quantification methods were calculated as the percent relative standard deviation (%RSD) of the spiked standards and percent spiked standard recovered, respectively. The goal was to achieve 100% accuracy (i.e., recover all spiked-in standard at quantification with minimal loss during run time) and good precision (i.e., have %RSD <15% to ensure reproducibility). Test medium was removed following chemical exposure, and cell viability was evaluated in the same wells by MTT. MTT procedures were as follows: after removal of test medium, 500 uL of 0.5 mg/ml of 3-[4,5-dimethylthiazol-2-y]2,5-diphenyltetrazoliumbromide solution was added to the cells. Following a 4-hour incubation at 37 C and 5% CO2 to allow formazan-crystal formation, the MTT solution was removed and blue formazan salt crystals were solubilized using 500uL anhydrous isopropanol with shaking for 20 minutes. Absorbance was read at 570 and 650nm using a Packard Fusion microplate reader. Background correction of absorbance units was used to determine percent change relative to controls. […] […]

Row | Compound | AC50 | outcome
1 | Oc1ccc(Cl)cc1Cl | 24.4 µM (active) | 
2 | Cc1ccc(O)c(C)c1 |  | inactive
3 | Nc1ccc(-c2ccc(N)cc2)cc1 |  | inactive
4 | Cc1cc2c3c(c1)C(c1ccccc1)=N[C@@H](NC(=O)c1ccncc1)C(=O)N3CC2 |  | inactive
5 | CC#Cc1cc(C)nc(Nc2ccccc2)n1 |  | inactive
6 | NS(=O)(=O)C(F)(F)C(F)(F)C(F)(F)C(F)(F)C(F)(F)C(F)(F)C(F)(F)C(F)(F)F |  | inactive
7 | CCC(=O)O[C@H]1CC[C@H]2[C@@H]3CCC4=CC(=O)CC[C@]4(C)[C@H]3CC[C@]12C | 1.31 µM (active) | 
8 | Cc1cccc(C)c1N |  | inactive
9 | Clc1ccc(C(c2ccccc2Cl)C(Cl)(Cl)Cl)cc1 (stereo not drawn) |  | inactive
10 | N#Cc1ccc(N(CC(N)=O)CC(F)(F)F)cc1C(F)(F)F |  | inactive
11 | Cc1cc(O)ccc1Cl |  | inactive
12 | O=C(NC(=O)c1c(F)cccc1F)Nc1cc(Cl)c(OC(F)(F)C(F)F)c(Cl)c1 |  | inactive
13 | C[C@]12CCC(=O)C=C1CC[C@@H]1[C@@H]2CC[C@]2(C)C(=O)CC[C@@H]12 |  | inactive
